# Most compounds without a hit are left out; they make up all but 22% or so of the library.
# LmPK inhibitor – qHTS Assay for Inhibitors of Leishmania Mexicana Pyruvate Kinase (LmPK); Q27686; actives 0.37% (n = 290,000); Potency, µM (doses to about 57.5 µM), most hits filed as inhibitors; purified LmPK, Kinase-Glo ATP luminescence, 1 h
# Target sequence (Q27686 whole entry, looked up): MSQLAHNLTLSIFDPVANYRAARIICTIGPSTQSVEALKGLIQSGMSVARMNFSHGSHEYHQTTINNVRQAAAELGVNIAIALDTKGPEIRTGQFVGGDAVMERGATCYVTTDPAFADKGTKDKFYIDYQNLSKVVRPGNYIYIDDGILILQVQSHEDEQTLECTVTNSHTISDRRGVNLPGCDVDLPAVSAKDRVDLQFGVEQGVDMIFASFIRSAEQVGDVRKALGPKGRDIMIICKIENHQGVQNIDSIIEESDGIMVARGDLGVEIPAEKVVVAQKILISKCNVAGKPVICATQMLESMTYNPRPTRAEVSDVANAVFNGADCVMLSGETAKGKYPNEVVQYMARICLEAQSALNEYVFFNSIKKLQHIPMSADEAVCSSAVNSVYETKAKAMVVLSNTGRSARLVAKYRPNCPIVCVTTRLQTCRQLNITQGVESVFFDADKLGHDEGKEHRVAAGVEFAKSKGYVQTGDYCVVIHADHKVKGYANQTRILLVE
#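 Screened at intermediate enzyme activity to detect both inhibitors and activators: LmPK at 0.1 nM, with a 0.5 nM enzyme column as activation reference. PEP 0.5 mM, ADP 0.1 mM; ATP detected by luminescence after 1 h.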
# Cycloheximide cs – Cycloheximide Counterscreen for Small Molecule Inhibitors of Shiga Toxin. cell reporter, cycloheximide protein synthesis inhibition counterscreen. max response, %. actives 12% (n = 300,000). AID 2314, 2010; in the data active = max response mostly above about 13%, no sharp cut-off; inactive = mostly below about 14%; note: read at 38.3 µM for the half of the compounds with a filed dose
# Shiga toxin inh – A qHTS for Small Molecule Inhibitors of Shiga Toxin; inhibition, % at 38.7 µM; Vero cells, Shiga toxin protein synthesis inhibition reporter; AID 2315, 2010; actives 9.2% (n = 290,000); in the data active = inhibition mostly above about 28%, no sharp cut-off; inactive = mostly below about 43%
# Pf growth 48h – Primary qHTS for delayed death inhibitors of the malarial parasite plastid, 48 hour incubation. P. falciparum luciferase growth in erythrocytes, 48 h. Potency, µM (doses to about 28.7 µM), actives largely listed as inhibitors. actives 5.9% (n = 310,000). AID 504832, 2011
#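 Firefly luciferase activity from engineered P. falciparum reports growth; inhibitors lower the luminescent signal. Cultures contained 2% hematocrit erythrocytes at 0.1% final parasitemia.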
# Pf growth 96h – Primary qHTS for delayed death inhibitors of the malarial parasite plastid, 96 hour incubation; P. falciparum luciferase reporter growth, 96 h; Potency, µM (titrated, usually from 28.7 µM), usual class: inhibitors; actives 6.9% (n = 320,000)
#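 Delayed-death screen, second-generation endpoint: infected erythrocytes, 2% hematocrit, 0.05% parasitemia final; 96 hours at 37 C, 5% CO2; luciferase detection reagent; luminescence decrease equals reduced growth.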
# A number is an active result; - = inactive; ? = inconclusive; . = no result given; [ ] = remark or other dose. Unless noted, calls come from the whole dose curve; as a rule, active = well fitted inhibition curve with a large enough effect; inconclusive = small, poorly fitted or top-dose-only effect, or another doubt; inactive = no such curve, though single readings can be large or run the other way.
SMILES,LmPK inhibitor,Cycloheximide cs,Shiga toxin inh,Pf growth 48h,Pf growth 96h
CC1CCCCN1S(=O)(=O)c1ccc(C(=O)Nc2nnc(-c3ccccn3)o2)cc1 (stereo not given),-[11.5 µM],-,-,-,-
C/C(=C\c1csc(C)n1)[C@@H]1C[C@@H]2O[C@]2(C)CCC[C@H](C)[C@H](O)[C@@H](C)C(=O)C(C)(C)[C@@H](O)CC(=O)O1,.,.,.,0.0013µM,?
CCOC(=O)C1(CC2CC2)CCN(C(=O)c2ocnc2C)CC1,-,44,76,-,-
O=C(Nc1ccc(C(=O)NC2CCCCC2)cc1)c1cncc(Br)c1,-,-,-,-,-
Cc1nonc1NC(=O)OC1CCCCC1,-,-,-,?,1µM
CC(=O)c1sc(NC(=O)c2ccc(F)c(F)c2)nc1C,-,-,-,-,.
O=[N+]([O-])c1ccccc1OCCCn1cnc2ccccc21,-,34.2,54.0,-,2.33µM
Cc1ccc(C)c(OCCCC(=O)NC2CCCCC2)c1,-,-,.,?,-
CCOC(=O)N1CCN(C(=O)C2CCCN(Cc3nc(-c4ccc(Cl)cc4)oc3C)C2)CC1 (stereo not given),-,-,-,.,10.4µM
COc1ccc(C2=C(SC)CC2=NC(C)(C)C)cc1,-,13,-,-,-
Cc1cccc(NC(=O)c2cccs2)n1,?,38,78,-,-
Cc1nc(-c2cccc(N)c2)cs1,-,-,-,-,-
O=C(Cc1ccccc1)Nc1ccc2[nH]ncc2c1,-,21,-,?,?
CCN(CC)CCNC(=O)CCc1c(C)nc2c(c(C)nn2-c2ccc(C)c(C)c2)c1C,-,-,-,13.1µM,-
O=C(/C=C/c1cccs1)N1CCCCC1,?,39.3,61.0,-,?
CCOc1cccc(-c2c(C(=O)N/N=C(\C)c3ccncc3)nnn2-c2nonc2N)c1,-,-,-,-,?
Cn1c(=O)c2c(nc(NCCO)n2CCc2ccccc2)n(C)c1=O,-,-,-,-,10.4µM
COc1cc(C(=O)NCC(=O)NC(C)CCc2ccccc2)cc(OC)c1OC (stereo not given),-,-,-,-,-
O=C(O)c1ccc(N=NN2CCCC2)cc1,-,-,-,-,-
Cc1ccsc1/C=N/Nc1cccc(C(=O)O)c1,-,56,118,-,?
COc1ccccc1OCC(=O)NCC1CCCCC1,-,-,-,-,-
O=C1[C@H]2[C@@H](c3ccc(Cl)cc3)N3C(=O)N(c4cccc(Br)c4)C(=O)[C@@]3(Cc3ccc(Cl)cc3)[C@H]2C(=O)N1C1CCCCC1,-,-,-,?,12µM
CCc1cc2c(=O)[nH]c(N3CCOCC3)nc2s1,-,22.3,33.9,-,-
O=C(/C=C/c1cccs1)Nc1nccs1,-,41,111,-,-
CC1CN(S(=O)(=O)c2cccc(C(=O)N(Cc3nnc(-c4ccccc4Cl)o3)C3CC3)c2)CC(C)O1 (stereo not given),.,.,.,?,12µM
SMILES,LmPK inhibitor,Cycloheximide cs,Shiga toxin inh,Pf growth 48h,Pf growth 96h
COc1cc(/C=N/NC(=O)c2ccccn2)cc2c1OCO2,-,57.1,106.9,-,-
O=C1CCC(c2ccc(-n3ccnc3)cc2)=NN1,.,.,.,-,-
COc1ccc(/C=N/c2c(-c3ccc(OC)cc3)nc3n2CCS3)cc1,-,15,-,-,?
O=C(C1=C(O)C(=O)N(CCN2CCOCC2)C1c1ccccn1)c1cccs1 (stereo not given),-,28,36,-,.
COc1ccc(N2CCN(CCNC(=O)Nc3ccc(Cl)cc3)CC2)cc1,-,-,-,.,?
CCn1nnnc1SCC(=O)N(C)C1CCS(=O)(=O)C1 (stereo not given),.,.,.,-,-
CCC(=O)Nc1ccc(NC(=O)C23CC4CC(CC(C4)C2)C3)cn1,-,-,-,-,?
O=C(CSc1nc(=O)n(CCCN2CCOCC2)c2c1CCCC2)Nc1ccc(F)cc1,.,.,.,-,-
CCCNC(=O)CN1C(=O)NC2(CCCc3cc(OC)ccc32)C1=O (stereo not given),-,-,-,-,.
COc1cc(/C=N/Nc2ccccc2[N+](=O)[O-])ccc1OC(=O)c1ccccc1F,-,31,45,-,-
Cc1ccc(NC(=O)Cn2nnc(-c3ccccc3NC(=O)c3cccs3)n2)cc1,-,-,-,13µM,.
CCOc1ccc(/C=N/NC(=O)c2cc(-c3ccco3)nc3ccccc23)cc1,-,47,103,-,-
COc1cc(NC(=O)c2ccco2)c(OC)cc1NC(=O)c1cc(OC)c(OC)c(OC)c1,-,-,-,?,2.9µM
CC1CC(C)CN(c2ncc3c(n2)CC(c2ccc(Cl)cc2)CC3=O)C1 (stereo not given),-,-,-,-,.
CSCCNC(=O)Nc1c(-c2c(Cl)cccc2Cl)noc1C,-,-,-,-,-
CCN(CC)c1ccc2c(Cl)cc(=O)oc2c1,-,-,-,-,-
Cc1nn(-c2ccccc2)c2c1C(c1ccc(F)cc1F)C(C#N)=C(N)O2 (stereo not given),-,-,-,-,.
CCOc1ccc2cc(C3CC(c4ccco4)=NN3S(=O)(=O)c3ccccc3)c(Cl)nc2c1 (stereo not given),-,18.6,67.6,14.7µM,13.1µM
COc1ccc(OC)c(NC(=O)Cc2coc3ccc4ccccc4c23)c1,-,-,-,?,.
O=C(CNS(=O)(=O)c1c(Cl)cccc1Cl)OCC(=O)N1CCN(c2ccccc2)CC1,-,-,-,-,-
Cc1cnc(=O)[nH]c1SCc1cccc([N+](=O)[O-])c1,-,-,-,-,-
CCc1ccc(N=c2c([N+](=O)[O-])nn(-c3ccc4c(c3)OCCO4)n2O)cc1,-,34,46,-,?
CC(C)(C)c1ccc(NC(=O)N2CCCN(c3ccc([N+](=O)[O-])cn3)CC2)cc1,-,-,-,8.3µM,?
CCn1c(SCC(=O)NC2CCCCC2)nc2ccccc2c1=O,-,-,-,-,12µM
Cc1ccc(OCC(=O)Nc2ccccc2[N+](=O)[O-])c(Br)c1,-,42,122,-,-
SMILES,LmPK inhibitor,Cycloheximide cs,Shiga toxin inh,Pf growth 48h,Pf growth 96h
COC(=O)C1=C(C)N(CCc2c[nH]c3ccccc23)C(=O)/C1=C\N(C)C,-,-,-,-,-
COc1ccccc1N1CCN(Cc2cc(=O)c(OCC#N)co2)CC1,-,-,-,-,-
COc1ccc(CNC(=O)c2cc(-c3ccccc3OC)on2)cc1,-,-,-,-,?
Cc1ccc(NC(=O)C(=O)NCC2OCCc3ccccc32)cc1 (stereo not given),-,-,-,-,-
CCCc1cc(C(=O)Nc2sc3c(c2C(=O)OCC)CCCC3)no1,-,-,-,-,-
CCN(CC)CCNC(=O)c1cc(Br)c(N)cc1OC,.,.,.,-,-
CN(C)/C=N/c1cnc(C(=O)c2ccc(Cl)cc2)n1C,-,45,83,-,-

# Compound activity from PubChem.
